# PubChem BioAssay
# Active and inactive are the calls of the source. Unless noted, the rule behind the calls is not given here.
# Columns and labels:
# [1] = tested on: Wnt5a (protein binding on small-molecule microarray); test: Wnt5a binders on small-molecule microarray, primary screen, biophysical, 635/667 nm fluorescence (AID 1142); conditions: 635 nm fluorescence, higher = more signal;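 note: fluorescence read at 667 nm with signal to noise per printed feature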
# [2] = cell viability in Huh7 cells, primary screen, cytotoxicity control for HCV replication inhibitor project, CellTiter-Glo luminescence, basal, 48 h (AID 1143); conditions: Huh7 HCV replicon, higher = more signal, called active from +8 up or from −8 down;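 note: Huh7 hepatoma cells carrying a hepatitis C replication reporter with no stimulus; test concentration not given here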
# [3] = P. aeruginosa biofilm formation inhibitors, primary screen, PAO1 strain, BacTiter-Glo luminescence, LB-PBS (AID 1144); conditions: 12 h, higher = more signal
# [4] = CREB reporter modulators without forskolin, primary screen, cell-based, PC12, CRE-LacZ reporter, unstimulated (AID 1145); conditions: no forskolin, luminescence, 4.5 h, higher = more signal, called active from +8 up or from −8 down
# [5] = CREB reporter modulators under forskolin, primary screen, cell-based, PC12, CRE-LacZ reporter, forskolin-stimulated (AID 1146); conditions: luminescence, 4.5 h, higher = more signal, called active from +8 up or from −8 down;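 note: PC12 cells with 6xCRE LacZ reporter stimulated by forskolin 10 µM; beta-galactosidase reporter signal reflecting CREB driven transcription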
# [6] = biological target: Streptavidin (Streptomyces avidinii) (UniProt P22629); test: streptavidin binders on small-molecule microarray, primary screen, artefact control for SMM compound annotation, biophysical, 635/667 nm fluorescence (AID 1147); conditions: streptavidin binding, higher = more signal;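 note: signal reflects streptavidin binding to arrayed compounds as a control protein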
# Sequence of Streptavidin (Streptomyces avidinii) (P22629 whole entry, looked up): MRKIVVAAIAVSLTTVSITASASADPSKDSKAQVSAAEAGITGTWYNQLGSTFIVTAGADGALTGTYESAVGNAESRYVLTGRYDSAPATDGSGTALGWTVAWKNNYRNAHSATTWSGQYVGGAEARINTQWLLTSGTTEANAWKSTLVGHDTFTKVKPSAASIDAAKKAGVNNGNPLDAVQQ
# [7] = small-molecule binders of probe aInhba, primary screen, biochemical, small-molecule microarray, 635/667 nm fluorescence (AID 1148); conditions: higher = more signal;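 note: score merges 667nm spot fluorescence with signal-to-noise for antibody binding to printed compounds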
# [8] = biological target: Torsin-1A (Homo sapiens) (UniProt O14656); test: torsin A binders from cell lysate, primary screen, small-molecule microarray, wild-type, 635/667 nm (AID 1149); conditions: COS7 hTOR1A-WT lysate, 635 nm fluorescence, higher = more signal
# Sequence of Torsin-1A (Homo sapiens) (O14656 whole entry, looked up): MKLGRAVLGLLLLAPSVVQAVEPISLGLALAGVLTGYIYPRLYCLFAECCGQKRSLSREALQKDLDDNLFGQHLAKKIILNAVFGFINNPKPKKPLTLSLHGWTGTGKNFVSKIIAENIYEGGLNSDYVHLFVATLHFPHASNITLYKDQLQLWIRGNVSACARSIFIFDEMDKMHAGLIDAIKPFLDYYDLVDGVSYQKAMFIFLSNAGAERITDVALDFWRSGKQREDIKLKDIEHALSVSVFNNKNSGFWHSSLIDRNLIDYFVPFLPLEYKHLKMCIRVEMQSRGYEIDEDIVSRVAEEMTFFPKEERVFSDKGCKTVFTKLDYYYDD
# [9] = biological target: Torsin-1A (Homo sapiens) (UniProt O14656); test: small-molecule binders of mutant TOR1A in lysate, primary screen, cell lysate, small-molecule microarray, COS7 lysate, 635/667 nm fluorescence (AID 1150); conditions: COS7 hTOR1A mutant lysate, 635 nm fluorescence, higher = more signal;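 note: score pools 667 nm emission and signal to noise measuring lysate protein binding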
# [10] = tested on: Sonic hedgehog protein (Shh); test: small-molecule binders of Shh protein, primary screen, biochemical, small-molecule microarray, 635/667 nm fluorescence (AID 1151); conditions: small-molecule microarray binding, 635 nm fluorescence; higher = more signal;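 note: Shh protein binding to compounds spotted on small-molecule microarray slides; score combines spot fluorescence intensity with signal-to-noise across triplicate slides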
# [11] = E. coli DRC41 culture turbidity changes, primary screen, E. coli filamentation inducer project, strain DRC41, OD650, 48 h (AID 1152);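 note: E. coli MC1000 strain DRC41 lacking acrAB efflux pump and sulA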; conditions: E. coli DRC41 (acrAB sulA), higher = more signal, called active from +8 up or from −8 down
# [12] = small-molecule binders of probe aLefty1, primary screen, biochemical, small-molecule microarray, 635/667 nm fluorescence (AID 1153); conditions: higher = more signal;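 note: score merges spot fluorescence with signal-to-noise ratio from the scanned slide images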
# [13] = PSAC antagonists in infected red cells, primary screen, cell-based, P. falciparum Indochina, OD700, 1 h (AID 1154); conditions: P. falciparum Indochina infected RBC osmotic lysis, higher = more signal, called active from +8 up or from −8 down
# [14] = PSAC antagonists in infected red cells, primary screen, cell-based, P. falciparum Indochina, OD700, 2 h (AID 1155);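 note: lysis reports solute entry through the parasite surface anion channel PSAC; channel blockers reduce lysis of infected cells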; conditions: P. falciparum Indochina infected erythrocytes, osmotic lysis OD700; higher = more signal, called active from +8 up or from −8 down
# [15] = osmotic lysis modulators in infected erythrocytes, primary screen, PSAC antagonist project, cell-based, P. falciparum Indochina, OD700, 3 h (AID 1156); conditions: higher = more signal, called active from +8 up or from −8 down
# [16] = PSAC antagonists in infected red cells, primary screen, cell-based, P. falciparum Indochina, OD700, 18 h (AID 1157); conditions: P. falciparum Indochina infected erythrocytes, osmotic lysis OD700, 18 h; higher = more signal, called active from +8 up or from −8 down
# [17] = modulators of S6 phosphorylation in cells, primary screen, cell-based, A549, cytoblot, luminescence, serum-stimulated (AID 1158); conditions: A549 phospho-S6 cytoblot, 5 h, higher = more signal;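 note: serum-stimulated A549 lung adenocarcinoma cells; signal is phosphorylated S6 detected by cytoblot immunostaining with HRP secondary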
# [18] = biological target: NADPH oxidase 2 (Homo sapiens) (UniProt P04839); test: NOX2-dependent H2O2 signal modulators, primary screen, NOX inhibitor project, cell-based, HEK293-NOX2, PMA-stimulated, Amplex Red fluorescence (AID 1159); conditions: 45 min, higher = more signal, called active from +8 up or from −8 down; note: test concentration not given here
# Sequence of NADPH oxidase 2 (Homo sapiens) (P04839 whole entry, looked up): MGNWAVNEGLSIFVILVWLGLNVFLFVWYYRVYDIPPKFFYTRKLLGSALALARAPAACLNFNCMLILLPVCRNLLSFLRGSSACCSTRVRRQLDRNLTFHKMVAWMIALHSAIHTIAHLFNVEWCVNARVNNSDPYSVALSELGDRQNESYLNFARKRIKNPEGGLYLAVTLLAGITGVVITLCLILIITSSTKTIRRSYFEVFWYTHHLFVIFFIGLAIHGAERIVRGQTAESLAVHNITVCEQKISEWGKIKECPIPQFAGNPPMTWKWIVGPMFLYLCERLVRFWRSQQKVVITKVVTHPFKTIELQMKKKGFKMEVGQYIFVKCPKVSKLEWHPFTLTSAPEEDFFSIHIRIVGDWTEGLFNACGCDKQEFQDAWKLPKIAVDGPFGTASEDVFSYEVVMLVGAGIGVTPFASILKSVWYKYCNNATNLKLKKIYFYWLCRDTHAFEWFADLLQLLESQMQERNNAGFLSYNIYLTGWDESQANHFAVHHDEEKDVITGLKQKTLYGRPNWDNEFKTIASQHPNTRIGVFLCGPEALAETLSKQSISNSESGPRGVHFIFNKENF
# [19] = biological target: NADPH oxidase 4 (Homo sapiens) (UniProt Q9NPH5); test: NOX4-dependent H2O2 signal modulators, primary screen, NOX inhibitor project, cell-based, HEK293-NOX4, tetracycline-induced, Amplex Red fluorescence (AID 1160); conditions: 45 min, higher = more signal, called active from +8 up or from −8 down
# Sequence of NADPH oxidase 4 (Homo sapiens) (Q9NPH5 whole entry, looked up): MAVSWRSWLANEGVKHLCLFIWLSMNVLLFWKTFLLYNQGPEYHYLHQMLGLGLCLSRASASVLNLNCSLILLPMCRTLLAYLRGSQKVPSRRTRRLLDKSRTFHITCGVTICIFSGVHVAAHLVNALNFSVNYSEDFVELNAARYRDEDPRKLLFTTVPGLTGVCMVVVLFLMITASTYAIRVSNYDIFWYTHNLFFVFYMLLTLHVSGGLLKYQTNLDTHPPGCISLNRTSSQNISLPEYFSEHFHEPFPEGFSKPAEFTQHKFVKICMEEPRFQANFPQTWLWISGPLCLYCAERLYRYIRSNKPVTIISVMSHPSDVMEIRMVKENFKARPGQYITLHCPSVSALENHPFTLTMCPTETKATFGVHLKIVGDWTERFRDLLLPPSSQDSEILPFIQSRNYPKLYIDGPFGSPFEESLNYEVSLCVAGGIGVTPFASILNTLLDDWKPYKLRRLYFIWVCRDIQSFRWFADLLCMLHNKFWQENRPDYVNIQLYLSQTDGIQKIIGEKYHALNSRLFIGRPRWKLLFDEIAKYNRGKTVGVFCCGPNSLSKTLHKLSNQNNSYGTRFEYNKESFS
# [20] = biological target: NADPH oxidase 5 (Homo sapiens) (UniProt Q96PH1); test: NOX5-dependent H2O2 signal modulators, primary screen, NOX inhibitor project, cell-based, HEK293-NOX5, Amplex Red fluorescence (AID 1161); conditions: HEK293-NOX5, ionomycin, 45 min, higher = more signal
# Sequence of NADPH oxidase 5 (Homo sapiens) (Q96PH1 whole entry, looked up): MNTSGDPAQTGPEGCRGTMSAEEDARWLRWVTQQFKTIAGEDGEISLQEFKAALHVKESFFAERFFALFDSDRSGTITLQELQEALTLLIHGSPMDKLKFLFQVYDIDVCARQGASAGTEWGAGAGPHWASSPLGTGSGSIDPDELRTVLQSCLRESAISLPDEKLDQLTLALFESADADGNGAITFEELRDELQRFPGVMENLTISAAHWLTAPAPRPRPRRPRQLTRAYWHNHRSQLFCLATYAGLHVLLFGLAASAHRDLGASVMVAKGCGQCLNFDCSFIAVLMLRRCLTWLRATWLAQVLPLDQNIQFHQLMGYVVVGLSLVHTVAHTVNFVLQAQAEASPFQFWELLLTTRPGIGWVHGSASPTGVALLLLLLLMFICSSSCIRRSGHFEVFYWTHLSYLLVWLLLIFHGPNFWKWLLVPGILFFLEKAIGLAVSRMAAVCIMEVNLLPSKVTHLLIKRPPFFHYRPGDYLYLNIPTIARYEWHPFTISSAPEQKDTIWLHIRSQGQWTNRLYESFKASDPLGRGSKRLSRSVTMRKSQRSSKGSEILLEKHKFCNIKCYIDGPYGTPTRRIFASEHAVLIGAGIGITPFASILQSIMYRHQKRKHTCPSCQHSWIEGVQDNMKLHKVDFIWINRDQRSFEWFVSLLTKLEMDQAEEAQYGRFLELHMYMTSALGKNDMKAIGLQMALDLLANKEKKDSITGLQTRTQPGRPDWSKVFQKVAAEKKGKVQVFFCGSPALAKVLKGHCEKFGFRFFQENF
smiles,measurement,setting,value
CC1CC/C=C\[C@H]2OC34C=CCN(Cn5nnc6ccccc65)C(=O)[C@H]3N(C(CO)C(C)C)C(=O)[C@@H]4C2C(=O)O1 (stereo not given in full),composite z-score,[1],-0.347
same,z-score,[2],0.154 (inactive)
same,z-score,[3],-0.246 (inactive)
same,z-score,[4],-1.03 (inactive)
same,z-score,[5],-1.05 (inactive)
same,composite z-score,[6],-0.24
same,composite z-score,[7],-0.159
same,composite z-score,[8],-1.45
same,composite z-score,[9],-1.12
same,composite z-score,[10],0.627
same,z-score,[11],0.532 (inactive)
same,composite z-score,[12],0.0956
same,z-score,[13],2.43 (inactive)
same,z-score,[14],0.0805 (inactive)
same,z-score,[15],0.752 (inactive)
same,z-score,[16],0.527 (inactive)
same,z-score,[17],-0.174
same,z-score,[18],1.09 (inactive)
same,z-score,[19],0.134 (inactive)
same,z-score,[20],2.22
COCCOC(=O)N1C(=O)[C@@]2(c3cc(C#CCCO)ccc31)[C@H](C(=O)N1CCN(c3ncccn3)CC1)[C@H]1C(=O)O[C@H](c3ccccc3)[C@H](c3ccccc3)N1[C@@H]2c1ccccc1OCCO,composite z-score,[1],0.0536
same,z-score,[2],-2.42 (inactive)
same,z-score,[3],-0.173 (inactive)
same,z-score,[4],-0.698 (inactive)
same,z-score,[5],-0.228 (inactive)
same,composite z-score,[6],1.08
same,composite z-score,[7],-0.0983
same,composite z-score,[8],0.259
same,composite z-score,[9],0.829
same,composite z-score,[10],0.842
same,z-score,[11],1.21 (inactive)
same,composite z-score,[12],0.157
same,z-score,[13],2.63 (inactive)
same,z-score,[14],1.14 (inactive)
same,z-score,[15],0.288 (inactive)
same,z-score,[16],0.761 (inactive)
same,z-score,[17],0.69
same,z-score,[18],1.45 (inactive)
same,z-score,[19],1.29 (inactive)
same,z-score,[20],0.437
CN(C)C(=O)[C@]1(Cc2ccccc2CN=[N+]=[N-])N=C(c2ccc(OCCCO)cc2)O[C@@H]1c1ccccc1CN=[N+]=[N-],composite z-score,[1],0.49
same,z-score,[2],-5.26 (inactive)
same,z-score,[3],-0.611 (inactive)
same,z-score,[4],1.31 (inactive)
same,z-score,[5],-0.394 (inactive)
same,composite z-score,[6],0.61
same,composite z-score,[7],0.461
same,composite z-score,[8],1.14
same,composite z-score,[9],0.917
same,composite z-score,[10],1.11
same,z-score,[11],-0.214 (inactive)
same,composite z-score,[12],0.425
same,z-score,[13],26.8 (active)
same,z-score,[14],13.4 (active)
same,z-score,[15],2.66 (inactive)
same,z-score,[16],-0.0196 (inactive)
same,z-score,[17],1.18
same,z-score,[18],-3.36 (inactive)
same,z-score,[19],-1.6 (inactive)
same,z-score,[20],-1.78
COCCOC(=O)N1C(=O)[C@@]2(c3cc(C#Cc4ccc(OC)cc4)ccc31)[C@H](c1ccccc1OCCO)N1[C@H](c3ccccc3)[C@H](c3ccccc3)OC(=O)[C@H]1[C@@H]2C(=O)N1CCN(c2ncccn2)CC1,composite z-score,[1],0.418
same,z-score,[2],-0.915 (inactive)
same,z-score,[3],-0.418 (inactive)
same,z-score,[4],-0.199 (inactive)
same,z-score,[5],0.298 (inactive)
same,composite z-score,[6],0.226
same,composite z-score,[7],-0.0405
same,composite z-score,[8],0.617
same,composite z-score,[9],0.374
same,composite z-score,[10],1.05
same,z-score,[11],0.148 (inactive)
same,composite z-score,[12],0.118
same,z-score,[13],3.79 (inactive)
same,z-score,[14],3.04 (inactive)
same,z-score,[15],1.3 (inactive)
same,z-score,[16],1.76 (inactive)
same,z-score,[17],-0.133
same,z-score,[18],0.978 (inactive)
same,z-score,[19],-0.00787 (inactive)
same,z-score,[20],0.882
COCCOC(=O)N1C(=O)[C@@]2(c3cc(C#CC4(O)CCCCCC4)ccc31)[C@H](c1ccc(O)cc1)N1[C@H](c3ccccc3)[C@H](c3ccccc3)OC(=O)[C@H]1[C@@H]2C(=O)Nc1nc2ccccc2s1,composite z-score,[1],0.513
same,z-score,[2],-0.073 (inactive)
same,z-score,[3],0.505 (inactive)
same,z-score,[4],1.42 (inactive)
same,z-score,[5],4.93 (inactive)
same,composite z-score,[6],1.19
same,composite z-score,[7],0.741
same,composite z-score,[8],0.549
same,composite z-score,[9],0.821
same,composite z-score,[10],1.35
same,z-score,[11],-0.565 (inactive)
same,composite z-score,[12],1.76
same,z-score,[13],0.69 (inactive)
same,z-score,[14],1.05 (inactive)
same,z-score,[15],0.207 (inactive)
same,z-score,[16],1.39 (inactive)
same,z-score,[17],-0.502
same,z-score,[18],1.75 (inactive)
same,z-score,[19],0.507 (inactive)
same,z-score,[20],1.07
O=C1OCCC/C=C\[C@H]2OC34C=CCN(c5ccc6ccccc6c5)C(=O)[C@H]3N(CCCCCCO)C(=O)[C@@H]4C12 (stereo not given in full),composite z-score,[1],-0.694
same,z-score,[2],0.117 (inactive)
same,z-score,[3],-1.7 (inactive)
same,z-score,[4],0.61 (inactive)
same,z-score,[5],-0.677 (inactive)
same,composite z-score,[6],-1.1
same,composite z-score,[7],-0.128
same,composite z-score,[8],-1.12
same,composite z-score,[9],-1.2
same,composite z-score,[10],-0.0305
same,z-score,[11],1.63 (inactive)
same,composite z-score,[12],0.325
same,z-score,[13],3.35 (inactive)
same,z-score,[14],-0.781 (inactive)
same,z-score,[15],0.562 (inactive)
same,z-score,[16],-1.46 (inactive)
same,z-score,[17],1.4
same,z-score,[18],1.52 (inactive)
same,z-score,[19],0.341 (inactive)
same,z-score,[20],2.26
C=CCOC(=O)[C@H]1[C@@H]2C(=O)O[C@@H](c3ccccc3)[C@@H](c3ccccc3)N2[C@@H](c2ccc(OCCOC(=O)[C@H]3C[C@H]4C(=O)N5CCC[C@H]5C(=O)N4[C@H]3c3ccc(O)cc3)cc2)[C@]12C(=O)Nc1ccccc12,composite z-score,[1],0.753
same,z-score,[2],-0.568 (inactive)
same,z-score,[3],-0.696 (inactive)
same,z-score,[4],0.415 (inactive)
same,z-score,[5],-0.702 (inactive)
same,composite z-score,[6],0.116
same,composite z-score,[7],-0.217
same,composite z-score,[8],0.874
same,composite z-score,[9],1.1
same,composite z-score,[10],1.8
same,z-score,[11],-0.827 (inactive)
same,composite z-score,[12],0.227
same,z-score,[13],1.72 (inactive)
same,z-score,[14],1.25 (inactive)
same,z-score,[15],1.58 (inactive)
same,z-score,[16],0.889 (inactive)
same,z-score,[17],-0.352
same,z-score,[18],2.25 (inactive)
same,z-score,[19],1.39 (inactive)
same,z-score,[20],1.87
C=C(/C(=C/C[C@@H](OC(C)=O)c1ccc(OCCO)cc1)c1cnc2ccccc2c1)C(C)C,composite z-score,[1],0.0701
same,z-score,[2],-1.07 (inactive)
same,z-score,[3],-0.25 (inactive)
same,z-score,[4],0.681 (inactive)
same,z-score,[5],-0.45 (inactive)
same,composite z-score,[6],0.376
same,composite z-score,[7],-0.084
same,composite z-score,[8],-0.969
same,composite z-score,[9],0.576
same,composite z-score,[10],1.67
same,z-score,[11],1.14 (inactive)
same,composite z-score,[12],-0.342
same,z-score,[13],15.4 (active)
same,z-score,[14],2.26 (inactive)
same,z-score,[15],1.79 (inactive)
same,z-score,[16],0.97 (inactive)
same,z-score,[17],0.853
same,z-score,[18],-2.99 (inactive)
same,z-score,[19],-0.926 (inactive)
same,z-score,[20],-2.24
